In the library only some 3.4% were active in any assay of this set; here they are far more common.
SMARCA2 act – increases SMARCA2 function in MMTV reporter cells; MG213 cells, MMTV-luciferase reporter, dexamethasone, overnight; activation, % at 9.1 µM; 370,000 compounds, 1% hits; in the data active means activation above about 7.8%
GalR3 antag – antagonists of human GalR3 | HEK293 GalR3-CNG cAMP membrane potential fluorescence; galR3 body fused to GalR1 C-terminus | inhibition, % at 3 µM | 360,000 compounds, 0.44% hits;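 active means inhibition above the screen-wide average plus 3 SD, cut at about 13% in these data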;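 further: forskolin and galanin both at EC90 stimulate the cells; cAMP rise reported by CNG channel membrane potential dye signal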
GAA850 FXN act – frataxin GAA850 promoter activation; HEK293 lucGAA850 FXN promoter luciferase reporter, 24 h; percent of 10 µM SAHA response; activation, % at 6 µM; AID 540364; 360,000 compounds, 0.56% hits;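 active means activation above the average of all compounds screened plus 3 SD, cutoff fixed separately per campaign, cut at about 7.5% in these data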
Cardio protect – myocardial damage modulation in H9c2 cells. 360,000 compounds, 0.63% hits. H9c2 cardiomyocytes, H2O2 injury protection, ATPLite, 2 h. protection from H2O2 cell death, % at 20 µM;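 active means compounds giving at least 50% protection of heart cells from peroxide-induced death in the single-dose screen, raw or plate-pattern-corrected value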
Gli-Sufu block – antagonists of Gli-Sufu signaling; Sufu-KO-LIGHT fibroblasts, Gli luciferase reporter luminescence; 340,000 compounds, 0.74% hits; inhibition, % at 5 µM;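 active means inhibition above about 55%, limit read from the data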
NR2F2 inh – blocks human COUP-TFII nuclear receptor. AID 686940. inhibition, % at 8.6 µM. HEK293T NGFI-A luciferase reporter, luminescence. 370,000 compounds, 0.7% hits;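 active means inhibition above a per-plate cutoff, mean inhibition of test wells between control levels plus 3 SD, cut at about 38% in these data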;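 further: cells cotransfected with COUP-TFII expression vector driving the NGFI-A reporter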
Target sequence (P24468 whole entry, looked up): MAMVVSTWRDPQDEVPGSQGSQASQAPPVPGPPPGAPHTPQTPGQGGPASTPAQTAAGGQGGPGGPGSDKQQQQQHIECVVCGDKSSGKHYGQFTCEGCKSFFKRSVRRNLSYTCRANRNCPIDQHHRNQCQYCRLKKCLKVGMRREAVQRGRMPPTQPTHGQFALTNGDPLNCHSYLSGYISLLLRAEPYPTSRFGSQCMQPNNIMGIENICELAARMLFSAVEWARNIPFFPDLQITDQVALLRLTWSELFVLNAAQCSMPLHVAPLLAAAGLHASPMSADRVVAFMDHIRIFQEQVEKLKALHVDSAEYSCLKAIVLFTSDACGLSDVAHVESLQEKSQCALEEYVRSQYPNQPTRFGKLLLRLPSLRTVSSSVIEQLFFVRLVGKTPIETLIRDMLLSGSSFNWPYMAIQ
Gli antag conf – confirmation of Gli-SUFU pathway antagonists; shares compounds with Gli-Sufu block; Sufu-KO-LIGHT cells, Gli luciferase reporter, luminescence; inhibition, % at 5 µM; 2,500 compounds, 40% hits;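 active means mean inhibition at 5 µM reaching about 45%, limit read from the data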
SufuKO cytotox – cytotoxicity counter-screen for Gli-SUFU antagonists; shares compounds with Gli-Sufu block; Sufu-KO-LIGHT cells cytotoxicity, ATP luminescence; cytotoxicity, % at 5 µM; 2,500 compounds, 32% hits; AID 651994;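 active means mean cytotoxicity at 5 µM above about 25%, limit read from the data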;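 further: cells exposed to compound overnight for roughly 16 to 18 hours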
Wnt3a counter – counter-screen for Gli-SUFU antagonists: Wnt3a reporter inhibition. Wnt-LIGHT cells, Wnt3a-driven luciferase reporter, luminescence. 2,500 compounds, 20% hits. shares compounds with Gli-Sufu block. inhibition, % at 6.25 µM;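 active means mean inhibition above about 25%, limit read from the data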
Large screens that a line does not name were inactive (follow-up assays come after a bar, where shown).

Cc1ccn2c(=O)nc(SCC(=O)Nc3cccc4ccccc34)nc2c1	none
Cc1ccc[n+](C(C)C(=O)c2ccc(Cl)cc2)c1 (centres undefined)	none
C=CCNC(=O)C(=O)NCC1CCCN1S(=O)(=O)c1cccs1 (centres undefined)	none
CC(CCc1ccccc1)NC(=O)C1CC1 (centres undefined)	Gli-Sufu block 61 | Gli antag conf inactive | SufuKO cytotox inactive | Wnt3a counter inactive
O=C(CCCCn1c(=S)[nH]c2ccsc2c1=O)NCc1ccc2c(c1)OCO2	none
O=C(COc1ccc(Br)cc1)NCCCNC(=O)c1cccnc1	Gli-Sufu block 59 | Gli antag conf inactive | SufuKO cytotox inactive | Wnt3a counter inactive
O=C(NCCC(F)(F)F)C1Cc2c(-c3ccccc3Oc3ccccc3)ccnc2O1 (centres undefined)	none (no result: Gli-Sufu block)
CC1(C(=O)NS(=O)(=O)C2CC2)CCN(C(=O)c2ccccc2F)C1 (centres undefined)	none (no result: Gli-Sufu block)
O=C(CSc1nc(=O)n2cc(Cl)ccc2n1)Nc1cccc2ccccc12	Gli-Sufu block 91 | Gli antag conf inactive | SufuKO cytotox inactive | Wnt3a counter inactive
CN(C)S(=O)(=O)c1ccc(S(=O)(=O)N2CCCC(C(=O)NC3CC3)C2)cc1 (centres undefined)	none
COc1cc(Cn2c3ccc(NC(=O)CCc4ccccc4)cc3c(=O)n2C)ccc1F	none (no result: Gli-Sufu block)
CCn1c2ccccc2c2cc(NC(=O)c3cc(OC)c(OC)c(OC)c3)ccc21	Gli-Sufu block 71 | Gli antag conf 60 | SufuKO cytotox 64 | Wnt3a counter inactive
O=C1c2ccccc2C(c2nnnn2-c2ccc3c(c2)OCCO3)N1Cc1cccc(F)c1 (centres undefined)	none (no result: GAA850 FXN act, Cardio protect, Gli-Sufu block)
Cc1cc(C)cc(NC(=S)NC(=O)Cc2ccccc2)c1	Gli-Sufu block 60 | Gli antag conf inactive | SufuKO cytotox inactive | Wnt3a counter inactive
COc1ccc(NC(=O)CN2C(=O)CC(C)(C)S(=O)(=O)c3ccccc32)cc1	none
Cc1cc(C)cc(C(=O)N(NC(=O)Nc2ccc(Cl)cc2)C(C)(C)C)c1	Gli-Sufu block 60 | Gli antag conf inactive | SufuKO cytotox inactive | Wnt3a counter inactive
CCCOc1ccc(C2=NNC(=O)CC2)cc1	none
O=C(CSc1nncs1)Nc1ccc(Cl)cc1C(F)(F)F	none
Cc1cccc(N(C)S(=O)(=O)c2ccc(-c3cnc(C4CC4)o3)cc2)c1	Gli-Sufu block 59 | Gli antag conf 57 | SufuKO cytotox 55 | Wnt3a counter inactive
CN1CCN(C(=O)c2ccc(N3CCCC3=O)cc2)CC1	Gli-Sufu block 60 | Gli antag conf inactive | SufuKO cytotox inactive | Wnt3a counter inactive
COc1cc2c(cc1OC)C1C(C(=O)Nc3ccccc3N3CCN(C)CC3)c3ccccc3C(=O)N1CC2 (centres undefined)	none
COC(=O)[C@H](C(C)C)N1CCc2nnn(CC3CCCCC3)c2-c2ccccc2S1(=O)=O	none (no result: GalR3 antag, GAA850 FXN act, Cardio protect, Gli-Sufu block)
COc1ccc(NC(=O)c2oc3ccccc3c2NC(=O)C2CCCO2)cc1OC (centres undefined)	none
CCOC(=O)c1ccc(NC(=O)CSc2nnc(CNC(=O)c3c(F)cccc3Cl)o2)cc1	none
Cc1nc(SCC(=O)N(C)c2ccccc2)[nH]c(=O)c1C	none (no result: SMARCA2 act, GalR3 antag, GAA850 FXN act, Cardio protect, Gli-Sufu block)
O=C(c1ccccc1)c1ccc(OCCOCCN2CCN(Cc3ccccc3)CC2)cc1	Gli-Sufu block 68 | Gli antag conf inactive | SufuKO cytotox inactive | Wnt3a counter inactive
CCOC(=O)c1[nH]c2ccccc2c1NC(=O)CC(C)C	none | Gli antag conf inactive | SufuKO cytotox inactive | Wnt3a counter inactive
O=C1C=CC(c2c[nH]c3ccccc23)CC1 (centres undefined)	none (no result: GAA850 FXN act, Cardio protect, Gli-Sufu block)

Screens (PubChem BioAssay)
